# Among all 330,000 compounds or so, about 1,700 (0.52%) were called active. The full list was thinned out, with actives kept by preference. A number with no mark means an inactive call. No stated cut-off is given here; in the data, active means inhibition above about 50%; inactive means the rest.
# Experiment: inhibitors of induced NF-kB luciferase reporter, primary screen, TCR NF-kB activation inhibitor project, cell-based, luminescence, uHTS (AID 435003)
# Conditions: Jurkat, PMA/ionomycin-induced NF-kB luciferase reporter, at 4 µM, active compounds read high
row,Compound,inhibition
1,C=C(C)C(=O)O[C@H]1C/C(C)=C\C(=O)/C=C(\C)[C@H](O)[C@@H]2OC(=O)C(=C)[C@@H]21,76.7% (active)
2,CC(C)(C)NS(=O)(=O)NC(=O)C1=C(N2CCCC2)COC1=O,-4.98%
3,CCOc1ccc2[nH]c3nc(SCC(=O)NC4CCCC4)nnc3c2c1,59% (active)
4,COc1ccc(CC(=O)Nc2nc(-c3ccc(F)c(F)c3)cs2)cc1OC,55.3% (active)
5,COc1ccccc1NS(=O)(=O)c1ccc(C(=O)N2CCN(c3ccccc3O)CC2)cc1,-3.42%
6,O=C(O)c1cc2c(cc1NC(=O)c1c(F)cccc1Cl)OCCCO2,17.5%
7,O=c1[nH]snc1-c1c(Cl)cccc1Cl,11.2%
8,COc1ccc(-n2ncc3c2CC(C)(C)CC3NC(=O)CCc2c(C)noc2C)cc1 (stereo not drawn),20%
9,COc1ccc(/C=N/NC(=O)c2ccncc2)cc1CN1CCCc2ccccc21,16.1%
10,Cc1cccc(N(C)C(=O)c2cc3c(=O)[nH]c4ccc(C)cc4c3s2)c1,65.1% (active)
11,O=C1Oc2ccccc2C(=O)/C1=C/c1ccccc1O,8.95%
12,Cn1ccc(=Nc2ccc(NC(=O)c3ccc(N=c4ccn(C)c5ccc([N+](=O)[O-])cc45)cc3)cc2)cc1,51.3% (active)
13,CCOC(=O)C1=C(C)Nc2nc3ccccc3n2C1c1cccs1 (stereo not drawn),7.93%
14,N/C(=N\c1nc2ccccc2o1)NC(=O)C(Cc1ccccc1)N1C(=O)c2ccccc2C1=O (stereo not drawn),-5.81%
15,CC(=NCc1ccco1)c1c(C(F)(F)F)[nH]n(-c2nc3ccccc3s2)c1=O,-104%
16,CC(=O)Nc1ccc(Nc2cc(C)nc(Nc3ccc(NC(C)=O)cc3)n2)cc1,-8.27%
17,CCCC(=O)Nc1nc2ccc(NC(=O)c3c(F)c(F)c(OC)c(F)c3F)cc2s1,57.8% (active)
18,COc1cccc(-n2c(=S)[nH]c3c(oc4ccccc43)c2=O)c1,-22.5%
19,CCN(CC(=O)Nc1ccc(OC)cc1)C(=O)CSCc1ccc(C)cc1,-16.5%
20,COc1ccc(Nc2cc(C)nc(-n3nc(C)cc3C)n2)cc1,68.7% (active)

row,Compound,inhibition
1,Cc1cccc(CNS(=O)(=O)c2ccc(-c3cnc(C4CC4)o3)cc2)c1,5.99%
2,Cc1ccc(-n2ncc3c2CCCC3NC(=O)c2cnccn2)cc1C (stereo not drawn),-3.8%
3,COc1ccccc1N1CCN(C(=O)c2cc(=O)c3cc(C)cc(C)c3o2)CC1,64.2% (active)
4,Cc1ccc2nc(SC(C)C(=O)NCc3ccco3)[nH]c2c1 (stereo not drawn),7.59%
5,O=C(CN1C(=O)c2ccccc2S1(=O)=O)NC1CCCCC1,-1.51%
6,CSc1ccc(S(=O)(=O)Nc2cccc(F)c2)cc1,-8.25%
7,OC(CNCCc1ccc(Cl)cc1Cl)COc1ccccc1 (stereo not drawn),5.89%
8,Nc1cccnc1Sc1ccccc1,3.25%
9,O=C(COC(=O)c1ccc([N+](=O)[O-])cc1Cl)NC(=O)c1ccccc1,3.88%
10,O=c1cc(-c2ccccc2)[nH]c2cc(F)ccc12,61.5% (active)
11,COc1cccc(Oc2ccc(N)cc2)c1,0.758%
12,Cc1cc(=O)oc2cc(OCCC[n+]3ccccc3)ccc12,3.92%
13,CC[n+]1c(C)n(-c2ccccc2)c2ccc(NC(C)=O)cc21,35.7%
14,O=C(CSc1nnc2c(n1)[nH]c1ccccc12)NC1CCCCC1,21.2%
15,CSc1ccc(NC(=O)N2CC(C)OC(C)C2)cc1 (stereo not drawn),21.7%
16,NC(N)=N/N=C/c1ccc(OCc2ccc(Cl)cc2Cl)cc1,59% (active)
17,Cc1ccc(C)c(OCC(=O)NNC(=O)C2CCC2)c1,0.404%
18,Cc1cc(C(=O)OCC(=O)NCc2ccco2)c(C)n1-c1ccccc1,54.7% (active)
19,CCOC(=O)c1cccc(NC(=O)C2CCN(c3ncnc4c3nc3n4CCCCC3)CC2)c1,12.1%
20,O=C(NC(Nc1nc2ccc([N+](=O)[O-])cc2s1)(C(F)(F)F)C(F)(F)F)c1ccccc1,72.3% (active)

row,Compound,inhibition
1,Cc1c(NS(=O)(=O)c2cc(C(=O)NCCc3ccc(F)cc3)cc(Cl)c2Cl)c(=O)n(-c2ccccc2)n1C,13.5%
2,CSc1nc(-c2ccccc2)nc(C(Cl)Cl)n1,11%
3,CC1Cc2cc(/C(O)=C3\C(=O)C(=O)N(Cc4cccnc4)C3c3ccccc3F)ccc2O1 (stereo not drawn),-14.7%
4,Cc1cccc(NC(=O)c2cc(S(=O)(=O)N3CCC4(CC3)OCCO4)ccc2F)c1,4.99%
5,CC1CC(C)CN(C(=O)CCNC(=O)Cn2cnc3ccccc3c2=O)C1 (stereo not drawn),-7.78%
6,COc1ccccc1N1CCN(C(=O)c2c(-c3c(Cl)cccc3Cl)noc2C)CC1,-3.34%
7,CCOc1ccc(N/C=C/C(=O)c2ccccc2)cc1,-132%
8,CC(=O)NC(=S)Nc1ccc(NC(=S)NC(=O)c2ccc([N+](=O)[O-])cc2)cc1,14.2%
9,CC1=C(C(=O)NC2CC(C)(C)Cc3c2cnn3-c2ccc(C)cc2)OCCO1 (stereo not drawn),4.55%
10,COc1ccc(C(=O)NCC(=O)N/N=C/c2ccc([N+](=O)[O-])o2)cc1OC,8.93%
11,CCOc1ccc(C(=O)Nc2ccc(CN3CCOCC3)cc2)cc1Cl,-22.2%
12,CC(C)(C)c1ccc(Oc2ccc(N)cc2)cc1,84.9% (active)
13,Cc1ccc(C(=O)OCC(=O)Nc2ccc(Cl)cn2)cc1S(=O)(=O)N1CCOCC1,3.39%
14,O=C1CC[C@H](O)CCN1[C@H](CSc1ccc(Br)cc1)Cc1ccccc1,-3.24%
15,Cc1ccccc1N1CCN(Cc2nc(Cc3ccccc3F)no2)CC1,5.46%
16,CN(C)C(CNC(=O)c1ccc(S(=O)(=O)NCc2ccco2)cc1)c1ccccc1 (stereo not drawn),-19.3%
17,Cc1ccc(-n2c(=O)cc(N3CCN(Cc4ccccc4)CC3)[nH]c2=O)cc1,1.04%
18,Cc1ccc(S(=O)(=O)N(C)C)cc1NC(=O)c1n[nH]c(=O)c2ccccc12,-17.4%
